sEH inhibitor = inhibitors of human soluble epoxide hydrolase | P34913 | recombinant human sEH enzymatic activity assay | inhibition, % at 2 µM | hit rate 0.34% among 91,000; in the data active = inhibition above about 80%
CYP2C19 inhib = human CYP2C19 inhibition | P33261 | CYP2C19 Supersomes, luciferin-H EGE luminescence, 30 min | inhibition, % at 5 µM | hit rate 21% among 96,000;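 active = CYP2C19 inhibition above a set limit at 5 µM in the primary screen, cut at about 50% in these data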;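 note: plate controls were negative control wells for no effect and 2.5 mM tranylcypromine positive control for full effect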
Target sequence (P33261 whole entry, looked up): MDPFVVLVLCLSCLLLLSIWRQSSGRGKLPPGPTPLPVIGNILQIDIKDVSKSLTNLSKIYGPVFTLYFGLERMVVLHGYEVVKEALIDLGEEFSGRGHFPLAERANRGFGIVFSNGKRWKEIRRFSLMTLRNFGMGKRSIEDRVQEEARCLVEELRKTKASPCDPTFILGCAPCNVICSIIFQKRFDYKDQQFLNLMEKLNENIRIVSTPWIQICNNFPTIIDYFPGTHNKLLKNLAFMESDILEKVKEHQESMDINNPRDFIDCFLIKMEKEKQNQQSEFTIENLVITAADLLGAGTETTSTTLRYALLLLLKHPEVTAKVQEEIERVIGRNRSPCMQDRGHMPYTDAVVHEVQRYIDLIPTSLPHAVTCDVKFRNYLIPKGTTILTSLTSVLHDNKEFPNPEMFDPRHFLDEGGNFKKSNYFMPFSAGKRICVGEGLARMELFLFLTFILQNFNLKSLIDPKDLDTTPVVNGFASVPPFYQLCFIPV
sEH activator = activators of human soluble epoxide hydrolase; AID 717; activation, % at 2 µM; hit rate 0.04% among 91,000; P34913; purified human sEH enzymatic activity, activator screen; in the data active = activation above about 37%
CYP2C9 inh = blocks human cytochrome P450 2C9; P11712; inhibition, % at 5 µM; hit rate 20% among 96,000; CYP2C9 Supersomes, luciferin-H conversion, luminescence;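 active = blocking of liver enzyme CYP2C9 beyond about 50% at 5 µM, limit read from the data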
CYP2C9 act = CYP2C9 (human) activation; P11712; recombinant CYP2C9, luciferin-H conversion, luminescence; hits give high values; factor 1 = untreated enzyme, 0 = blocked; activation factor at 5 µM; hit rate 1.4% among 96,000;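 active = activation factor of 2 or more for CYP2C9 at a 5 µM dose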;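 note: 0 = sulfaphenazole-blocked wells and 1 = vehicle-only wells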
CYP2C19 activ = cytochrome P450 2C19 (human) activation | AID 1025 | 96,000 tested, under 10 active | activation factor at 5 µM | P33261 | recombinant CYP2C19, luciferin-H EGE luminescence; hits give high values; 0 = fully inhibited enzyme, 1 = untreated enzyme;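 active = activation factor of at least 2 at 5 µM in the primary screen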;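 note: 0 = wells with 2.5 mM tranylcypromine and 1 = vehicle-only wells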
An asterisk follows results filed as active; nt = no result shown. Compounds with a hit are over-represented: about 27% of the library has one in this group of screens.

SMILES	sEH inhibitor	CYP2C19 inhib	sEH activator	CYP2C9 inh	CYP2C9 act	CYP2C19 activ
Cc1ccc2[nH]c3c(=O)n(Cc4ccncc4)cnc3c2c1	-6	50	8	63*	0.4	0.5
O=C(Cn1cnc2ccccc2c1=O)c1cccs1	-22	24	24	43	0.6	0.8
CCn1c(=NC(=O)CN2C(=O)CCC2=O)sc2c(C)cc(C)cc21	-17	17	16	-76	1.8	0.8
COc1ccccc1CNC(=O)C1CC(c2c(Cl)cccc2Cl)=NO1 (centres undefined)	2	84*	-4	-115	2.2*	0.2
COC(=O)c1nc(-c2ccccc2)oc1N(C)C	2	9	-2	-193	2.9*	0.9
N=C1C(c2nc3ccccc3c(=O)[nH]2)=C(O)CN1c1ccccc1	-12	12	12	-116	2.2*	0.9
C=CCOc1ccccc1/C=c1\sc2nc(=O)c(C)nn2c1=O	6	nt	-3	nt	nt	nt
C=CCn1c(SCC(=O)c2ccc(OC)cc2)nnc1-c1cc2cccc(OC)c2o1	1	21	-1	-11	1.1	0.8
O=C(OCc1ccccc1)C1=[N+]([O-])OC(C(=O)OCc2ccccc2)C1c1c[nH]c2ccccc12 (centres undefined)	-7	84*	10	96*	0	0.2
O=C(c1ccco1)N1CCN(CC2CC3C=CC2C3)CC1 (centres undefined)	-7	10	7	-7	1.1	0.9
Cc1ccc(OCC(=O)N2CC3(C)CC2CC(C)(C)C3)cc1 (centres undefined)	-1	nt	7	nt	nt	nt
O=C(c1ccc(Cl)cc1)N1CCC(O)(CSc2ccc(Cl)cc2)CC1	nt	23	nt	28	0.7	0.8
O=C(CSc1nnc(-c2ccc(S(=O)(=O)N3CCCC3)cc2)n1CC1CCCO1)NC1CC1 (centres undefined)	4	-17	-4	-20	1.2	1.2
Cc1ccc(C)c(S(=O)(=O)N2CCC(c3nc4c(nnn4Cc4ccc(F)cc4)c(=O)[nH]3)CC2)c1	-7	49	9	94*	0.1	0.5
Cc1csc(SCCN2C(=O)c3ccccc3C2=O)n1	7	82*	-5	71*	0.3	0.2
Cc1cc(N2CCCC2)ccc1/C=N/n1cnnc1	6	99*	-5	86*	0.1	0
Cc1ccc(C2=N/C(=C\c3cccs3)C(=O)N2Nc2ccccc2)cc1	3	-12	-3	16	0.8	1.1
O=C(O)c1ccc(Sc2nnc(-c3cccc(Br)c3)o2)c([N+](=O)[O-])c1	4	-33	-4	66*	0.3	1.3
CC(C)N(Cc1nc(-c2ccccc2)no1)C(=O)CN(C)S(=O)(=O)c1ccccc1	8	79*	-13	69*	0.3	0.2
Cc1ccc2nc(C3CCN(CC(=O)N4CCCCCC4)CC3)[nH]c2c1	-15	4	16	10	0.9	1
N#Cc1nc(-c2ccc(F)cc2)oc1NCc1cccc2c1OCO2	nt	17	nt	63*	0.4	0.8
O=S(=O)(c1ccc(Oc2ncnc3scc(-c4ccccc4)c23)cc1)N1CCOCC1	8	72*	-6	73*	0.3	0.3
Cc1cc(N2CCN(C)CC2)nc2ccc(NC(=O)c3ccc(Br)o3)cc12	nt	2	nt	-7	1.1	1
COc1ccc(-c2nc(C#N)c(NCCCn3ccnc3)o2)cc1OC	7	81*	-4	86*	0.1	0.2
Cc1ccc(N2C(=S)N=C(Nc3ccccc3C)C23CCOC(C)(C)C3)cc1 (centres undefined)	-5	33	8	51*	0.5	0.7
SMILES	sEH inhibitor	CYP2C19 inhib	sEH activator	CYP2C9 inh	CYP2C9 act	CYP2C19 activ
Cc1nc(C(F)(F)F)nc(Nc2ccc(Br)cc2)c1C#N	-2	64*	2	2	1	0.4
COC(=O)C1=C(N)Oc2cc(C)n(Cc3cccnc3)c(=O)c2C1c1cc(OC)ccc1OC (centres undefined)	2	36	-2	23	0.8	0.6
CCOC(=O)C(C)Sc1ncc(OC)c(=O)[nH]1 (centres undefined)	5	3	-3	-3	1	1
O=c1c(Cl)c(NCCCO)cnn1-c1nc2ccccc2[nH]1	nt	46	nt	5	1	0.5
Cc1ccc(Nc2c([N+](=O)[O-])c(=O)n(C)c3ccccc23)cc1C	-12	64*	11	-19	1.2	0.4
COc1cccc(NC(=O)COC(=O)c2c(-c3ccccc3)noc2C)c1	nt	60*	nt	60*	0.4	0.4
CCC(=O)Nc1nc2ccccc2n1Cc1ccc(C)cc1	4	81*	-4	33	0.7	0.2
COc1ccc2cc(C(c3nnnn3C(C)(C)C)N3CCc4ccccc4C3)c(=O)[nH]c2c1 (centres undefined)	nt	65*	nt	94*	0.1	0.3
COc1ccc(NC(=S)Nc2ccc(F)cc2)c(OC)c1	3	nt	-5	nt	nt	nt
COC(=O)c1cccc(NC2CC(=O)N(c3ccc(OC)c(OC)c3)C2=O)c1 (centres undefined)	nt	53*	nt	10	0.9	0.5
O=C(NCC1CCCO1)C1CC(=O)N(c2ccc(F)c(Cl)c2)C1 (centres undefined)	-5	-14	4	-55	1.6	1.1
COC(=O)c1cc2ccc(OC)c(OC)c2c(=O)s1	-3	57*	5	27	0.7	0.4
O=S(=O)(/N=C/c1c(O)ccc2ccccc12)c1cccs1	-7	15	6	17	0.8	0.8
O=C(O)c1cccnc1SCCc1ccccc1	2	6	-2	25	0.7	0.9
O=C(C1CC(c2ccc(F)cc2)=NO1)N1CCc2ccccc2C1 (centres undefined)	4	63*	-1	16	0.8	0.4
COc1cccc(NC(=O)Cn2c(=O)c3c(ncn3Cc3ccccc3)n(Cc3ccccc3)c2=O)c1	8	6	-6	-6	1.1	0.9
COc1ccc(-c2csc(NC(=O)c3cccc(S(=O)(=O)N4CCN(C)CC4)c3)n2)cc1	0	10	-2	7	0.9	0.9
CCOC(=O)c1ccc(NC(=O)CSc2nnc(CNc3ccc(C)cc3)n2C)cc1	4	nt	-3	nt	nt	nt
Cc1ccc2[nH]c3c(N4CCN(Cc5ccccc5)CC4)ncnc3c2c1	nt	78*	nt	95*	0.1	0.2
C/C=C/COC(=O)c1[nH]c2c(c1C)C(=O)CC(c1ccc(N(C)C)cc1)C2 (centres undefined)	nt	18	nt	65*	0.4	0.8
COc1ccc(Cl)cc1NC(=O)CSc1nnc(Cc2cccn2C)n1-c1ccc(F)cc1	nt	27	nt	11	0.9	0.7
CC(C)N1C(=O)CC2(CC[N+](C)(CCOC(=O)C(c3ccccc3)c3ccccc3)CC2)C1=O (centres undefined)	5	11	-3	-5	1.1	0.9
Cc1ccc2c(c1)-c1c(cnn1CC(=O)Nc1ccccc1N1CCN(C)CC1)CO2	nt	-2	nt	26	0.7	1
CCc1nc(SCC(=O)NCCc2ccccc2)c2oc3ccccc3c2n1	-6	57*	6	68*	0.3	0.4
